Counter-ions that a name gives are not always drawn. ± gives the standard error. In all, about 1,300 compounds went through this assay and about 130 (10%) showed an effect of 50% or more. Only a selection was taken, and strong results are over-represented in it overall.
System: Trichoderma virens ATCC 9645
Assay: growth yield (OD600) with compound + IPBC relative to untreated control; higher = less growth inhibition
Settings: compound concentration: 100 uM, IPBC concentration: 200 ng/ml
How it was run: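 Trichoderma virens ATCC 9645 spores, from potato dextrose agar plates grown for 7 days, were brought to 15,000 spores ml^−1 in potato dextrose broth and dispensed as 100 μl aliquots into 96-well plates. Each aliquot received library compounds at 100 μM final, with or without a biocide at 200 ng ml^−1, before growth at 30 °C and OD600 readings on a BioTek EL800 at 40 h and 72 h. Growth is expressed relative to the control containing neither agent and represents means of duplicate screens.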

Compound | growth yield (40 h) [%] | growth yield (72 h) [%]
CN1C[C@H](C(=O)N[C@]2(C)O[C@@]3(O)[C@@H]4CCCN4C(=O)[C@H](Cc4ccccc4)N3C2=O)C[C@@H]2c3cccc4[nH]cc(c34)C[C@H]21 [Dihydroergotamine tartrate] + CCCCNC(=O)OCC#CI [3-iodo-2-propynyl butylcarbamate (IPBC)] | 105 ± 5.2 | 107 ± 2.3
CC(N/C(=N\C#N)Nc1ccncc1)C(C)(C)C (stereo not given) [Pinacidil] + CCCCNC(=O)OCC#CI [3-iodo-2-propynyl butylcarbamate (IPBC)] | 97.7 ± 5.9 | 102 ± 2.9
Nc1cc(N2CCCCC2)nc(N)[n+]1[O-] [Minoxidil] + CCCCNC(=O)OCC#CI [3-iodo-2-propynyl butylcarbamate (IPBC)] | 90.1 ± 2.1 | 93.5 ± 1.7
COc1ccc(-c2cc(=S)ss2)cc1 [Anethole-trithione] + CCCCNC(=O)OCC#CI [3-iodo-2-propynyl butylcarbamate (IPBC)] | 77 ± 1.8 | 74.9
CCN(CC)C(C)CN1c2ccccc2Sc2ccccc21 (stereo not given) [Ethopropazine hydrochloride] + CCCCNC(=O)OCC#CI [3-iodo-2-propynyl butylcarbamate (IPBC)] | 72.4 ± 3.8 | 89.2 ± 1.6
CCSc1ccc2c(c1)N(CCCN1CCN(C)CC1)c1ccccc1S2 [Thiethylperazine dimalate] + CCCCNC(=O)OCC#CI [3-iodo-2-propynyl butylcarbamate (IPBC)] | 4.45 ± 0.32 | 3.25 ± 0.1
C[C@]12C=CC(=O)C=C1CC[C@H]1[C@@H]3C[C@@H](O)[C@](O)(C(=O)CO)[C@@]3(C)C[C@H](O)[C@@]12F [Triamcinolone] + CCCCNC(=O)OCC#CI [3-iodo-2-propynyl butylcarbamate (IPBC)] | 98.3 ± 3 | 97.5 ± 1.9
CCCCC[C@H](O)/C=C/[C@H]1[C@H](O)CC(=O)[C@@H]1CCCCCCC(=O)O [Alprostadil] + CCCCNC(=O)OCC#CI [3-iodo-2-propynyl butylcarbamate (IPBC)] | 108 ± 3.3 | 107 ± 2.8
C[C@@H]1C[C@H]2[C@@H]3C[C@H](F)C4=CC(=O)C=C[C@]4(C)[C@@]3(F)[C@@H](O)C[C@]2(C)[C@@]1(O)C(=O)COC(=O)C(C)(C)C [Flumethasone pivalate] + CCCCNC(=O)OCC#CI [3-iodo-2-propynyl butylcarbamate (IPBC)] | 90.9 ± 2.5 | 90.3 ± 2
CCN[C@H]1CN(CCCOC)S(=O)(=O)c2sc(S(N)(=O)=O)cc21 [Brinzolamide] + CCCCNC(=O)OCC#CI [3-iodo-2-propynyl butylcarbamate (IPBC)] | 76.1 ± 0.79 | 86.31 ± 0.32
C[C@]12CC[C@H](O)C[C@H]1CC[C@@H]1[C@@H]2C[C@@H](O)[C@]2(C)[C@@H](C3=CC(=O)OC3)CC[C@]12O [Digoxigenin] + CCCCNC(=O)OCC#CI [3-iodo-2-propynyl butylcarbamate (IPBC)] | 86.6 ± 2.7 | 90.72 ± 0.32
CN(CCCN1c2ccccc2CCc2ccccc21)CC(=O)c1ccc(Cl)cc1 [Lofepramine] + CCCCNC(=O)OCC#CI [3-iodo-2-propynyl butylcarbamate (IPBC)] | 78.31 ± 0.48 | 91.7 ± 1.3
CC(CN1c2ccccc2Sc2ccccc21)N(C)C (stereo not given) [Promethazine hydrochloride] + CCCCNC(=O)OCC#CI [3-iodo-2-propynyl butylcarbamate (IPBC)] | 78.2 ± 1.9 | 94.3 ± 4.1
CCC[C@@H]1C[C@@H](C(=O)N[C@@H]([C@H]2O[C@H](SC)[C@H](O)[C@@H](O)[C@H]2O)[C@@H](C)O)N(C)C1 [Lincomycin hydrochloride] + CCCCNC(=O)OCC#CI [3-iodo-2-propynyl butylcarbamate (IPBC)] | 85.8 ± 3.5 | 94.6 ± 2.3
CO[C@]12C[C@@H](COC(=O)c3cncc(Br)c3)CN(C)[C@@H]1Cc1cn(C)c3cccc2c13 [Nicergoline] + CCCCNC(=O)OCC#CI [3-iodo-2-propynyl butylcarbamate (IPBC)] | 74.2 ± 8.4 | 93 ± 5.3
O=C(O)CCC(=O)c1ccc(-c2ccccc2)cc1 [Fenbufen] + CCCCNC(=O)OCC#CI [3-iodo-2-propynyl butylcarbamate (IPBC)] | 71.5 ± 2.9 | 92.2 ± 1.8
Nc1nc2[nH]cc(CCc3ccc(C(=O)N[C@@H](CCC(=O)O)C(=O)O)cc3)c2c(=O)[nH]1 [Pemetrexed disodium] + CCCCNC(=O)OCC#CI [3-iodo-2-propynyl butylcarbamate (IPBC)] | 94.8 ± 7.2 | 94 ± 4
CCCCc1cc2ccccc2c(OCCN(C)C)n1 [Dimethisoquin hydrochloride] + CCCCNC(=O)OCC#CI [3-iodo-2-propynyl butylcarbamate (IPBC)] | 52.1 ± 0.64 | 82.64 ± 0.42
Cc1ncc([N+](=O)[O-])n1CC(C)O (stereo not given) [Secnidazole] + CCCCNC(=O)OCC#CI [3-iodo-2-propynyl butylcarbamate (IPBC)] | 95.9 ± 13 | 94.5 ± 9.8
CC(C)c1nc(CN(C)C(=O)N[C@H](C(=O)N[C@@H](Cc2ccccc2)C[C@H](O)[C@H](Cc2ccccc2)NC(=O)OCc2cncs2)C(C)C)cs1 [Ritonavir] + CCCCNC(=O)OCC#CI [3-iodo-2-propynyl butylcarbamate (IPBC)] | 119 ± 1.6 | 119 ± 1.5
COCC1=C(C(=O)OC(C)OC(=O)OC(C)C)N2C(=O)[C@@H](NC(=O)/C(=N\OC)c3csc(N)n3)[C@H]2SC1 (stereo not given in full) [Cefpodoxime proxetil] + CCCCNC(=O)OCC#CI [3-iodo-2-propynyl butylcarbamate (IPBC)] | 121 ± 3.5 | 113.6 ± 0.94
CN1C[C@H](CNC(=O)OCc2ccccc2)C[C@@H]2c3cccc4c3c(cn4C)C[C@H]21 [Metergoline] + CCCCNC(=O)OCC#CI [3-iodo-2-propynyl butylcarbamate (IPBC)] | 45.4 ± 15 | 112 ± 9.5
COC(=O)[C@@H]1[C@H]2C[C@H]3c4[nH]c5ccccc5c4CCN3C[C@@H]2CC[C@@H]1O [Yohimbine hydrochloride] + CCCCNC(=O)OCC#CI [3-iodo-2-propynyl butylcarbamate (IPBC)] | 82.4 ± 1.1 | 89.25 ± 0.73
N=C(N)NC(=O)Cc1c(Cl)cccc1Cl [Guanfacine hydrochloride] + CCCCNC(=O)OCC#CI [3-iodo-2-propynyl butylcarbamate (IPBC)] | 79.9 ± 4.3 | 90.7 ± 3.7
O=C1[C@H]2CCCC[C@H]2C(=O)N1CCCCN1CCN(c2nsc3ccccc23)CC1 [Perospirone] + CCCCNC(=O)OCC#CI [3-iodo-2-propynyl butylcarbamate (IPBC)] | 79.4 ± 0.95 | 88.41 ± 0.32

Reference: the supplement of paper PMC8007513
